Test results from PubChem BioAssay AID588795 (National Center for Advancing Translational Sciences (NCATS), 2011).
The campaign covered roughly 390,000 compounds. About 1,400 (0.36%) were called active. Another 2% or so got no clear call; they are omitted. The call rests on the fitted dose curve; in most records, active means well fitted inhibition curve with a large enough effect; inconclusive means small, poorly fitted or top-dose-only effect; inactive means no such curve, though single readings can be large or run the other way. Shown is part of a subset that was picked to be rich in actives. A call without a number means that no potency is given here.

Target: Flap endonuclease 1 (Homo sapiens) (UniProt P39748)
Sequence (P39748 whole entry, looked up): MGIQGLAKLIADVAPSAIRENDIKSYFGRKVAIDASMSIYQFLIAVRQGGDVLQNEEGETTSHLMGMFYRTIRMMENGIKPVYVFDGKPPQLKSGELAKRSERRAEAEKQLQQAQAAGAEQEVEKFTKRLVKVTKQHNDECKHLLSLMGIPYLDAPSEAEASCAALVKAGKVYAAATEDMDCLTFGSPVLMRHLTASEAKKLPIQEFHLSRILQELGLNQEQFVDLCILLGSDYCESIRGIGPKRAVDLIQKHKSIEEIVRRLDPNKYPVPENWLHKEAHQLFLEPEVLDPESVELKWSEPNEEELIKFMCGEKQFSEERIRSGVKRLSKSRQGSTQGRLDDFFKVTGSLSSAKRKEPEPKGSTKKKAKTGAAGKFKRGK
Test: qHTS Assay for the Inhibitors of Human Flap endonuclease 1 (FEN1). Further: nearly all actives have a fitted effect of over 65% in size.
Conditions: Recombinant FEN1 flap cleavage, fluorescence, 15 min; series mostly up to 114 µM
Description: The major human flap endonuclease FEN1 is an efficient structure-specific enzyme that recognizes and cleaves a 5'-unannealed DNA flap. It belongs to the RAD2 family nucleases, which are involved in DNA metabolism and are highly conserved in prokaryotes and eukaryotes. FEN1 is a key enzyme in DNA replication, repair and maintenance of genomic stability. 5'-flap removal by FEN1 is critical for Okazaki fragment processing during lagging strand DNA synthesis, long-patch base excision repair (LP BER), and regulating or facilitating recombination events. […] Deletion of the yeast FEN1 gene, i.e. rad27, results in an increased frequency of short DNA (3-32 bp) repeats, micro- and mini-satellite formation, trinucleotide repeat expansion, spontaneous recombination events, and a severe growth defect in association with cell cycle arrest in late S/G2 phase. […] Cells from fen1-/- blastocysts show increased apoptotic cell death after ionizing radiation treatment, and chicken cells lacking the fen1 gene are hypersensitive to DNA alkylating agents, e.g. methylmethane sulfonate (MMS) and N-methyl-N'-nitro-N-nitrosoguanidine (MNNG), as well as hydrogen peroxide.
NIH Chemical Genomics Center [NCGC]
NIH Molecular Libraries Probe Centers Network [MLPCN]
Assay Submitter (PI): David Wilson, National Institute of Aging
Three uL of reagents (buffer in column 3 and 4 as negative control and 10 nM FEN1 in columns 1, 2, and 5-48) were dispensed into 1,536-well black solid-bottomed plate. Compounds (23 nL) were transferred via Kalypsys pin tool equipped with 1536-pin array (10 nL slotted pins, V&P Scientific, San Diego, CA). The plates were then incubated for 15 min at room temperature, and 1 uL substrate (50 nM final concentration) were added to start the reaction read twice at 0 min read and 15 min on ViewLux reader. Throughout the screen, reagent bottle and all liquid lines were chilled and made light-tight to minimize reagent degradation. All screening operations were performed on a fully integrated robotic system (Kalypsys, San Diego, CA) containing one RX-130 and two RX-90 anthropomorphic robotic arms (Staubli, Duncan, SC). Library plates were screened starting from the lowest and proceeding to the highest concentration, and a "double-dipping" step of the highest concentration was required to access higher concentrations of compounds. Vehicle-only plates, with DMSO being pin-transferred to the entire column 5-48 compound area, were inserted uniformly at the beginning and the end of each library in order to monitor for and record any shifts in the background, which can be affected by reagent dispensers or loss in enzyme activity overtime. Screening data was corrected, normalized, and concentration-effect relationships were derived by using publicly-available curve fitting algorithms developed in-house (http://ncgc.nih.gov/pub/openhts). A four parameter Hill equation was fitted to the concentration-response data by minimizing the residual error between the modeled and observed responses.
Potency means the concentration at half of the fitted maximal effect.

Row | Structure (SMILES) | Potency
1 | Cc1cc(C)c2c(c1)NP(=S)(c1ccccc1)N2 (stereo not given) | inactive
2 | CC(=O)OC1C2(CC3N4C(=O)C5(CO)SSC4(CC31O)C(=O)N5C)OC(C)C(C)(C)C2=O (stereo not given) | inactive
3 | O=C(O)/C=C/c1ccc2c(c1)OCO2 | inactive
4 | CO[C@H]1[C@@H](O)[C@@H](C)O[C@H](O[C@H]2[C@H](Oc3cccc4c(O)c5c(=O)oc6ccc(C)c7c(=O)oc(c34)c5c67)O[C@H](C)[C@H](O)[C@@H]2O)[C@@H]1O | 10 µM (active)
5 | COc1cc([C@@H]2c3cc4c(cc3[C@H](OC(C)=O)[C@H]3COC(=O)[C@H]23)OCO4)cc(OC)c1OC | inactive
6 | COc1cccc(N2C(=O)NC(=O)/C(=C\c3ccc([N+](=O)[O-])s3)C2=O)c1 | 39.8 µM (active)
7 | COC1C(O)C(C)OC(OC2CCC3(C=O)C(CCC4C3CCC3(C)C(C5=CC(=O)OC5)CCC43O)C2)C1O (stereo not given) | inactive
8 | CCC(C)(O)C(=O)OC1C(=O)OC2CC3C(C)=CC(=O)C(O)C3(C)C3C4(O)OCC23C1C(C)C4O (stereo not given) | inactive
9 | COc1ccc(CN2C(=O)NC(=O)/C(=C\c3ccc(OC)c(OC)c3OC)C2=O)cc1 | inactive
10 | c1ccc2c(c1)[I+]c1ccccc1-2 | 50.1 µM (active)
11 | CCOC(=O)CC(SP1(=S)OCC2(CCCCO2)C(C2CCCCO2)O1)C(=O)OCC (stereo not given) | inactive
12 | O=C(O)c1cc[c]([Sb](=[O])([OH])[OH])cc1[N+](=O)[O-] | 1.41 µM (active)
13 | O=C(c1ccccc1[N+](=O)[O-])N1CCC2(CC1)OCCO2 | inactive
14 | N#Cc1c(Cl)c(Cl)c(Cl)c(C#N)c1Cl | inactive
15 | CC12CCC(O)CC1CCC1C2CCC2(C)C(C(=O)CC(O)C(F)(F)F)CCC12 (stereo not given) | inactive
16 | CC1C(=O)OC2CCN3CC=C(COC(=O)C(C)(O)C1(C)O)C23 (stereo not given) | inactive
17 | C[C@]12CCC3C(CC[C@H]4[C@H](O)[C@H](O)CC[C@]34C)C1CCC2=O (stereo not given in full) | inactive
18 | O=P1(Oc2ccccc2)CC(O)C(O)C(COCc2ccccc2)O1 (stereo not given) | inactive
19 | COc1ccc2c(c1)NP(=S)(c1ccccc1)N2 (stereo not given) | inactive
20 | CCC(=O)OC(Cc1ccccc1)(c1ccccc1)C(C)CN(C)C (stereo not given) | inactive
